From PubChem BioAssay (NCATS) come the findings set out here.

Inconclusive results are not listed. A number with no mark means an inactive call. Activity calls are given as the source filed them. Calls come from the whole dose curve; as a rule, active = well fitted cell-killing curve with a large enough effect; inconclusive = small, poorly fitted or top-dose-only effect; inactive = no such curve, though single readings can be large or run the other way.
Potency is the fitted concentration of half-maximal effect.

The test can be described thus: qHTS of pediatric cancer cell lines to identify multiple opportunities for drug repurposing: Primary screen for Rh41 cells (AID 1347108).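 For activity change, negative = cytotoxic: luminescence drop marks cytotoxic hits.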 Note: nearly all actives have a fitted effect of over 70% in size. Particulars: Rh41 rhabdomyosarcoma viability, CellTiter-Glo luminescence, 48 h; series mostly up to 46 µM; activity change, negative = cytotoxic: at the top concentration. The text has this: Drug repurposing or repositioning has been offered as a strategy for drug development in oncology programs. This approach has special potential for childhood cancers and other rare or orphan diseases, where the expected return on new drug development has been a disincentive to pharmaceuticals. […] In this project we exploit the poly-pharmacology of drugs to discover new indications via phenotypic screening of a panel of 19 well-characterized cell lines derived from solid tumors seen in children and adolescents. The goal is to identify approved drugs with previously unrecognized anticancer properties that has the potential to reveal new mechanisms and biological processes involved in carcinogenesis or drug resistance. We employed a titration-based paradigm (quantitative high-throughput screening or qHTS), where all compounds were tested at multiple concentrations for their effect on cell viability. Concentration-response curves (CRCs) were derived directly from the primary screen, and both potency and efficacy values were used to identify compounds with robust bioactivity profiles. We screened the NIH Chemical Genomics Center (NCGC) Pharmaceutical Collection (NPC) and Mechanism Interrogation Plate (MIPE) small molecule collections of approved and investigational compounds against these cell lines; and measured metabolically active cells after 48 hours of compound treatment as a proxy for cell viability. […] Assay Submitter: Nathalia J. Martinez, National Center for Advancing Translational Sciences, National Institutes of Health, Rockville, MD, USA; email: natalia.martinez@nih.gov Shen, M et al. Quantitative high-throughput phenotypic screening of pediatric cancer cell lines identifies multiple opportunities for drug repurposing. Oncotarget 2017 Dec 19;9(4):4758-4772. PMID 29435139.
The cells were obtained from University of North Carolina (UNC), Pediatric Preclinical Testing Program (PPT), and Coriell Institute (CI). qHTS cell viability assay: Cells were assayed in growth media at a density of 500-1,000 cells/well. Five microliters of cells were dispensed into 1,536-well, white, solid-bottom, TC-treated plates (Greiner Bio One) using a multidrop dispenser and incubated at 37 degrees C, 5% CO2, under a humidified atmosphere for 5 hours. Twenty-three nanoliters of compounds and controls (neutral control DMSO or positive control bortezomib at final concentration of 2.3 µM) were subsequently transferred by Kalypsys pintool. For primary screens, the MIPE collection was tested at 11-point dilutions (final concentrations range from 0.78 nM to 46 µM) and the NPC collection at 8-point dilutions (final concentrations range from 0.59 nM to 46 µM). Compounds tested in follow-up screens were assayed at 11-point dilutions. Cells were incubated for 48 hours, followed by addition of 3 µL of CellTiter-Glo (Promega). After a 15 min incubation at room temperature, samples were analyzed for luminescence intensity using a ViewLux High-throughput CCD imager equipped with clear filters.
(Quantitative high-throughput screening tests each substance at several concentrations.)
Regarding `CC(=O)O[C@H]1CC[C@@]2(C)C(=CC[C@@H]3[C@@H]2CC[C@]2(C)C(C(C)=O)=CC[C@@H]32)C1`, the “activity change, negative = cytotoxic” value is 19.8%. Turning to `CC(=O)[C@@]1(O)CC[C@H]2[C@@H]3C[C@H](C)C4=CC(=O)CC[C@]4(C)[C@H]3CC[C@@]21C`, the “activity change, negative = cytotoxic” value is -2.58%. Regarding `O=C1Nc2ccccc2C1(c1ccc(O)cc1)c1ccc(O)cc1`, the “activity change, negative = cytotoxic” value was -4.41%. As for `CCCCCCCCCCCCCCCCCCN(C)C`, the “activity change, negative = cytotoxic” value is 11.4%. The same measure, in the same setting: in the case of `Nc1ccc(C(=O)OCC(O)CO)cc1` (stereo not given) it was 22.7%.

Take `COc1cc2nc(Cl)nc(N)c2cc1OC`: the “activity change, negative = cytotoxic” value was 15.1%.

With `O=C(O)c1ccccc1S`, the “activity change, negative = cytotoxic” value is 35.3%. On the same count and under the same terms, in the case of `C[C@@H]1C[C@H]2[C@@H]3CCC4=CC(=O)C=C[C@]4(C)[C@@]3(F)[C@@H](O)C[C@]2(C)[C@@]1(O)C(=O)COC(=O)c1ccncc1` it was 15.2%; in that of `CC(=O)OCC(=O)[C@@]1(O)CCC2C3CCC4=CC(=O)CC[C@]4(C)C3[C@@H](O)C[C@@]21C` (stereo not given in full), 4.86%.

Regarding `Cc1cccc(C)c1NC(=O)c1cc(S(N)(=O)=O)c(Cl)cc1O`, the “activity change, negative = cytotoxic” value is 13.6%. Still for that read-out and setting: for `COc1ccc2cc(C=O)ccc2c1` the value was 10.3%; for `Cn1c(=O)c2c(ncn2CC(=O)O)n(C)c1=O`, 12.3%.

As for `CC(C)C(=O)OCc1cccc(OC(=O)[C@@H]2N3C(=O)[C@@H](NC(=O)Cc4ccccc4)[C@H]3SC2(C)C)c1`, the “activity change, negative = cytotoxic” value was 22.4%. On the same count and under the same terms, in the case of `O=C1c2ccccc2CCc2ccccc21` it was 16.5%; in that of `CC(C)OP(=O)(CP(=O)(OC(C)C)OC(C)C)OC(C)C`, 34%; in that of `CCCCN(CCCC)C(C(N)=O)c1ccc(OC)cc1` (stereo not given), 15.4%. In the case of `CC(=O)OCC(=O)Nc1cc(C#N)cc(NC(=O)COC(C)=O)c1Cl`, the “activity change, negative = cytotoxic” value was 24.9%. For `N#Cc1cc(NC(=O)C(=O)O)c(Cl)c(NC(=O)C(=O)O)c1`, the “activity change, negative = cytotoxic” value is 12.5%. With `CC(NC(CCc1ccccc1)C(=O)O)C(=O)N1C(=O)N(C)CC1C(=O)O` (stereo not given), the “activity change, negative = cytotoxic” value is 29.6%. Same read-out and setting: for `C[N+](C)(CCOc1ccccc1)Cc1cccs1` the value was -6.49%; for `CC(C)C[C@H](NC(=O)CNC(=O)[C@H](Cc1ccc(O)cc1)NC(=O)[C@H](CO)NC(=O)[C@H](Cc1c[nH]c2ccccc12)NC(=O)[C@H](Cc1cnc[nH]1)NC(=O)[C@@H]1CCC(=O)N1)C(=O)N[C@@H](CCCN=C(N)N)C(=O)N1CCC[C@H]1C(=O)NCC(N)=O` (stereo in doubt), 19.4%; for `CO[C@@H]1[C@@H](O[C@@H]2O[C@H](C)[C@@H](O[C@H]3C[C@@](C)(O)[C@@H](O)[C@H](C)O3)[C@H](N(C)C)[C@H]2O)[C@@H](CC=O)C[C@@H](C)[C@@H](O[C@@H]2CC[C@H](N(C)C)[C@@H](C)O2)/C=C/C=C/C[C@@H](C)OC(=O)C[C@H]1OC(C)=O`, 11.5%.

Take `O=C(Oc1ccccc1)c1cccc(C(=O)Oc2ccccc2)c1`: the “activity change, negative = cytotoxic” value is 26.6% [at 92.7 µM]. Still for that read-out and setting: in the case of `CC1CC(=O)NN=C1c1ccc(NCC(C)(C)NCC(O)COc2cc(Cl)ccc2C#N)cc1` (stereo not given) it was 2.11%; in that of `O=C(c1ccco1)N1CCNCC1`, 0.798%; in that of `O=[N+]([O-])c1cncn1CCN1CCOCC1`, 25.9%.

Take `C[C@H]1C[C@H](O)c2ccsc2S1(=O)=O`: the “activity change, negative = cytotoxic” value is 22.8%. Still for that read-out and setting: in the case of `O=C(O)c1ccc(OCCN2CCCCC2)cc1` it was 35.5%; in that of `COC(=O)c1cc(Cl)ccc1OC`, 13.3%. The same measure, in the same setting: in the case of `CCOC(=O)Cn1cccc1-c1nc(-c2ccc(OC)cc2)c(-c2ccc(OC)cc2)s1` it was 15.8%; in that of `CN(C)[C@@H]1C(=O)C(C(N)=O)=C(O)[C@@]2(O)C(=O)C3=C(O)c4c(O)cccc4C[C@H]3C[C@@H]12`, 12.7%. In the case of `O=C(O)c1ccccc1Nc1cc(Cl)ccc1C(=O)O`, the Potency was 11.6 µM (active). On to `NS(=O)(=O)c1cc2c(cc1Cl)CN(C1CCCCC1)C2=O`, for which the “activity change, negative = cytotoxic” value is 28.2%. Still for that read-out and setting: in the case of `NC(=O)NC1N=C([O][Al])NC1=O` (stereo not given) it was 14.4%; in that of `CC1CCCCN1CCCOC(=O)c1ccc(OC2CCCCC2)cc1` (stereo not given), 14.4%. The same measure, in the same setting: in the case of `Cc1ccc2c(Cl)cc(Cl)c(O)c2n1` it was 17.4%; in that of `O=C(CCCl)NCc1ccccc1`, 29.3%. As for `O=C(CCCl)NCCc1ccccc1`, the “activity change, negative = cytotoxic” value is 11%. On to `CCCCOCCOC(=O)c1cccnc1`, for which the “activity change, negative = cytotoxic” value was 26.6%. As for `COC(=O)c1cc(Cl)ccc1NS(=O)(=O)C(F)(F)F`, the “activity change, negative = cytotoxic” value is 28.7%.
